Source: PubChem BioAssay AID504648 (National Center for Advancing Translational Sciences (NCATS), 2011)
Screen size: about 390,000 compounds; about 610 (0.16%) were called active. Inconclusive results (about 4%) are left out. What follows is part of a selection rich in actives, with near analogues and random picks from the rest. A number with no mark means an inactive call. Calls follow the shape of the dose curve; as a rule, active = well fitted inhibition curve with a large enough effect; inconclusive = small, poorly fitted or top-dose-only effect, or effect the other way, or another doubt; inactive = no such curve, though single readings can be large or run the other way.

Experiment: Nrf2 qHTS screen for inhibitors: counterscreen for cytotoxicity
Settings: A549 ARE-Fluc cells, CellTiter-Fluor viability, 18-24 h; series mostly up to 46 µM; activity change, negative = cytotoxicity: at the top concentration
Description: NIH Molecular Libraries Probe Production Network [MLPCN]
NIH Chemical Genomics Center [NCGC]
Assay Provider: Shyam Biswal, Johns Hopkins University
Nrf2 is a transcription factor that maintains cellular redox homoestasis and protects cells from xenobiotics. Nrf2 binds to the antioxidant response element (ARE) to induce gene expression of a broad spectrum of genes that encode for antioxidants. […] Finding a small molecule that act as an inhibitor of Nrf2 function would represent a novel therapeutic target that could lead to improvement in survival of patients undergoing chemo- and/or radio- therapy.
So here we implemented a counterscreen to weed out the cytotoxic compounds.
1. Shibata, T., et al., Genetic Alteration of Keap1 Confers Constitutive Nrf2 Activation and Resistance to Chemotherapy in Gallbladder Cancer. Gastroenterology, 2008.
2. Sjoblom, T., et al., The consensus coding sequences of human breast and colorectal cancers. Science, 2006. 314(5797): p. 268-74.
NCGC Assay Protocol Summary:
A concentration-response assay was performed with A549 ARE_Fluc cells which are suspended in 5% FBS OPTI-MEM. Five uL were dispensed into 1536-well white TC-treated plate using the Kalypsys dispenser to achieve a density of 5000 cells/well in all columns except column 1. The plate is incubated at 37deg C at 5% CO2 for 2 hours before 23 nL of compounds are added with the Kalypsys pin tool equipped with a 1,536-pin array containing 10-nL slotted pins (FP1S10, 0.457-mm diameter, 50.8 mm long; V&P Scientific). The control compounds Budesonide and Staurosporine are both added at a concentration of 2mM and Budesonide is also added as a 1:10 titration, starting at 200uM, to achieve dose-response. After an 18-24 hour incubation at 37deg C at 5% CO2, 5ul of medium is added to column 1. Afterwards 1ul of 5x of CellTiter-Fluor (Promega) is added to every well. The plate is then incubated at 37deg C at 5% CO2 for 30 minutes before they are read on the ViewLux (Perkin Elmer) for a fluorescent read Ex=405(10)/Em=525(10) for a 3 second exposure, 2x binning, and high gain. Then 3 uL of 3x BugLite is dispensed into all wells and the plate is incubated at ambient room temperature for 15 minutes. Afterwards another ViewLux read is performed using the clear filter to get a luminescent read with the settings of 40 second exposure, 2x binning, and high gain. Cytotoxicity is assessed through the first fluorescent read and then biochemical activity against Nrf2 is measured in the luminescent read.
% is scaled to controls: 0 for no effect and ±100 for the full control effect; potency is read from the fitted curve at half-maximal effect.

Row | Structure (SMILES) | Potency | activity change, negative = cytotoxicity [%]
1 | CCN(CC)C(=O)c1ccc(NC(=O)c2sccc2-c2ccccc2)cc1 |  | 4.65
2 | CC(=O)OC1C2(CC3N4C(=O)C5(CO)SSC4(CC31O)C(=O)N5C)OC(C)C(C)(C)C2=O (stereo not given) | 7.31 µM (active) | 
3 | CC(C)(C)c1ccc(CN2C(=O)CN=C(c3ccccc3)c3ccccc32)cc1 | 25.9 µM (active) | 
4 | CO[C@H]1[C@@H](O)[C@@H](C)O[C@H](O[C@H]2[C@H](Oc3cccc4c(O)c5c(=O)oc6ccc(C)c7c(=O)oc(c34)c5c67)O[C@H](C)[C@H](O)[C@@H]2O)[C@@H]1O |  | -11.9
5 | Cc1ccc(Cn2nnnc2CN2CCC(n3nnc4ccccc43)CC2)cc1 |  | -13.9
6 | CCN1CCN(c2ccc([N+](=O)[O-])cc2C#N)CC1 |  | -0.62
7 | COc1cccc(-c2nc3ccc(N4CCN(C)CC4)cc3[nH]2)c1 |  | -4.58
8 | COc1cc([C@@H]2c3cc4c(cc3[C@H](OC(C)=O)[C@H]3COC(=O)[C@H]23)OCO4)cc(OC)c1OC |  | -4.1
9 | CC(C)c1ccc(-n2c(O)c(/C=N/N3CCOCC3)c(=O)[nH]c2=S)cc1 |  | 0.295
10 | CCCCCCCCCCCCn1ccc(=N)cc1 |  | -16.4
11 | S=P(c1ccccc1)(c1ccccc1)c1c(-c2ccccc2)[nH]c2ccccc12 |  | -15.8
12 | O=Cc1cn(Cc2ccc(F)cc2Cl)c2ccccc12 |  | 0.05
13 | O=C1CC(=O)N(Cc2ccccc2)C(=O)N1CCCCCCN1C(=O)CC(=O)N(Cc2ccccc2)C1=O |  | 1.06
14 | CSc1nc2ccc(C)cc2c(=O)n1-c1cccnc1 |  | -2.75
15 | CCN(CC)c1ccc([N+](=O)[O-])c2cccnc12 |  | -17.6
16 | Cc1ccc(-n2c(/C=C/c3cccc(C(F)(F)F)c3)nc3ccccc3c2=O)cc1 |  | -0.777
17 | CC1=CC(=Cc2sc3ccccc3[n+]2C)C=C(C)O1 | 2.59 µM (active) | 
18 | O=P1(Oc2ccccc2)CC(O)C(O)C(COCc2ccccc2)O1 (stereo not given) |  | -0.0059
19 | Cc1ccc(C(C)C)c(OCC(=O)N2CCN(CC(=O)N3CCOCC3)CC2)c1 |  | -1.23
20 | O=C(O)c1cc[c]([Sb](=[O])([OH])[OH])cc1[N+](=O)[O-] |  | 6.48
21 | CN1CCN(c2cc(N3CCNCC3)ccc2[N+](=O)[O-])CC1 | 16.4 µM (active) | 
22 | c1ccc(CC2CCCCN2)cc1 (stereo not given) |  | -2.1
23 | COC(=O)C1=C(c2cc3ccccc3o2)C[C@@H]2CC[C@H]1N2C(=O)NC1CCCCC1 |  | -2.75
24 | CC(c1ccccc1)(c1ccccc1)c1ccncc1 |  | 8.35
25 | Cc1cccc(OP(=O)(Oc2cccc(C)c2)OC(c2ccccc2)C(F)(F)F)c1 (stereo not given) |  | 13.4
26 | CN(c1ccccc1)c1ccc([N+](=O)[O-])c2nonc12 | 20.6 µM (active) | 
27 | Cc1ccc(NC(=O)N(Cc2ccc3c(c2)OCO3)C2CCN(Cc3ccccc3)CC2)cc1F |  | -4.53
28 | CC(Cc1ccccc1)NCCC(c1ccccc1)c1ccccc1 (stereo not given) |  | -4.79
29 | CCC(C)(O)C(=O)OC1C(=O)OC2CC3C(C)=CC(=O)C(O)C3(C)C3C4(O)OCC23C1C(C)C4O (stereo not given) | 5.8 µM (active) | 
30 | CC(C)(C)[C@]1(O)C[C@@H]2OC(=O)C[C@@]23C(=O)O[C@@H]2OC(=O)[C@H](O)[C@]213 |  | 2.45
